Several values for one entry are separate records, joined by “and”; a condition that tells them apart may be missing. Equal entries are not always repeated. This is part of a sample that, as a whole, favours compounds with a hit. Of some 83,000 tested, about 20% had one in any assay.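 Cells were grown in 96-well plates and exposed to the test compound at a single concentration for 48 hours; results are reported as percent growth, with values below 10 considered active.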 Values without a mark were called inactive. Activity calls are given as the source filed them.
Each compound was assayed on LOX IMVI melanoma (assay: NCI-60 one-dose screen, 48 h (100 = growth as untreated, 0 = no growth, -100 = all killed)). Settings: 10 µM.
Method: Growth inhibition of the LOX IMVI human tumor cell line is measured as a screen for anti-cancer activity. Cells are grown in 96 well plates and exposed to the test compound for 48 hours. Compounds are tested at a single concentration, which is 10^-5 M for most compounds. The reported endpoint is percent growth (GI% or GIPRCNT), where numbers from 0 - 100% represent growth inhibition, and numbers from -100% - 0 represent cell death. For example, a value of 40 represents 60% growth inhibition. A value of 0 means no net growth occurred over the course of the experiment. A value of -40 indicates 40% of cells at the beginning of the experiment died by the end of the experiment. A value of -100 means all cells are dead at the end of the experiment.
NCI-60 Human Tumor Cell Lines Screen was performed using the standard one-dose NCI protocol, which is described in more detail at https://dtp.cancer.gov/discovery_development/nci-60/default.htm.
Compounds with GIPRCNT values below 10 were considered active. Activity score was based on GIPRCNT using the following formula: […]
Score is 0 for GIPRCNT values of 100 or above, 50 for GIPRCNT values of 0, and 100 for GIPRCNT values of -100.

SMILES	growth
O=C(O)c1c(Cl)c(Cl)c(Cl)c(Cl)c1-c1c2cc(I)c(=O)c(I)c-2oc2c(I)c(O)c(I)cc12	98.6% and 92% and 87.7%

Same assay, conditions: 10 µM unless noted

SMILES	growth
CCC(CCCN(CC)CCc1ccccc1)OC(=O)c1cc(OC)c(OC)c(OC)c1 (stereo not given)	80.9%
CC(=O)ON=C1C=CC(=C(C#N)c2ccccc2)C=C1	5.8% (active)
Cc1ccc(NS(=O)(=O)c2ccc(C)cc2)cc1	99.2% and 96%
N#CSCc1ccc(CSC#N)c(Cl)c1	46.6%
CC(=Nc1ccc(N(C)C)cc1)c1ccccc1	60.2%
CCC(CC)COC(=O)c1ccc(O)c(O)c1	69.2%
NC(=S)N/N=C/c1ccc(Cl)s1	101%
Oc1c(Cl)c2ccccc2c2ccccc12	98%
CN(C)c1ccc(/C=N/N=C(\C#N)[S][Sn]([Cl])([c]2ccccc2)[c]2ccccc2)cc1	-92.8% (active)
COC(=O)c1nc(=S)[nH]c(C(=O)OC)c1C(=O)c1ccccn1	10.2%
O=C(O)c1ccc2c3c(ncnc13)-c1ccccc1C2=O	21.5%
O=C1NC(=O)/C(=C/C=C/c2ccccc2)S1	15.8%
COc1cc(NS(C)(=O)=O)ccc1Nc1c2ccccc2nc2ccccc12	23.8% [2.5 µM]
Cc1ccnc2c1ccc1c(C)ccnc12	2.99% (active)
CN(C)C(=O)c1ccc(SC(=S)NCc2ccccc2)cc1	87.5%
Oc1c(Br)cc(Cl)cc1C(c1cc(Cl)cc(Br)c1O)C(Cl)(Cl)Cl	34.3%
CC(=O)Nc1cccc2cc(O)ccc12	104% and 106%
O=C(Nc1cccc(Br)c1)Oc1ccc(Cl)c2cccnc12	4.16% [100 µM] (active)
C/C=C1\SC(=S)NC1=O	101%

SMILES	growth
CCCCCC(CCCCC)C(=O)O	110%
Cn1c2ccccc2c2nnc(N/N=C/c3ccccn3)nc21	1.32% (active)
Cc1ccc2nc(C[n+]3ccc4ccccc4c3)ccc2c1	68.4%
CC1OC(OC2C(OC3CCC4(C)C(CCC5(C)C4CC=C4C6CC(C)(C)CCC6(CO)C(O)CC45C)C3(C)C)OC(C(=O)O)C(OC3OC(COC4OC(CO)C(O)C(O)C4O)C(O)C(O)C3O)C2O)C(O)C(O)C1O (stereo not given)	-69.9% (active)
Cn1c2c(c3ccccc31)CCN1C[C@@H]3CCCC[C@H]3C[C@@H]21	15.6%
Nc1ncnc2c1ncn2C1OC(CO)C(O)C1O (stereo not given)	106% and 57.2% and 94.6%
c1ccc2c(c1)Nc1cc3ccccc3cc1N2	11.3%
O=C(/C=C\c1cc(Br)ccc1O)/C=C/c1cc(Br)ccc1O	-95.6% (active)
O=C(Nc1ccc(F)cc1)ON=C1CCCCC1	88.2% [100 µM]
O=C(Nc1ccccc1)c1cc(Cl)ccc1O	79.8%
CCOC(=O)/C(=C\c1ccc(-c2ccccc2)cc1)C(C)=O	98.4%
CCOC(=O)c1c(C)[nH]c(CO)c1C	101%
CCC(=O)Sc1ccccc1C(=O)Nc1ccc(Cl)cc1	42.2%
CCN1/C(=C\c2cc[n+](CC)c3ccccc23)C=Cc2ccccc21	4.04% (active)
C=CCOc1ccc(N=NC(C#N)C#N)cc1	26%
Cc1c2ccccc2c(C)c2c1ccc1ccccc12	64.3%
NC(N)=N/N=C/c1ccc([N+](=O)[O-])o1	82.1%
COc1cc(/C=C/C(C)=O)ccc1O	104%
CN(C)c1ccc(N=Nc2cccc3ccccc23)cc1	96.3%

Same assay, conditions: 100 µM

SMILES	growth
O=C(O)c1c(Cl)c(Cl)c(Cl)c(Cl)c1-c1c2cc(I)c(=O)c(I)c-2oc2c(I)c(O)c(I)cc12	-76.1% (active)
